Assay outcomes as filed in PubChem BioAssay.
Cycloheximide cs = Cycloheximide Counterscreen for Small Molecule Inhibitors of Shiga Toxin; cell reporter, cycloheximide protein synthesis inhibition counterscreen; max response, %; 12% of 300,000 active; in the data active = max response mostly above about 13%, no sharp cut-off; inactive = mostly below about 14%; note: read at 38.3 µM for the half of the compounds with a filed dose
Tb PYK inh = qHTS of Trypanosoma Brucei Inhibitors; pyruvate kinase (Trypanosoma brucei), Q57TT1; TbPYK enzyme, Kinase-Glo Plus ATP luminescence, 45 min; Potency, µM (top dose mostly 76.8 µM), most hits filed as inhibitors; 0.12% of 410,000 active; AID 624173, 2012; note: nearly all actives have a fitted effect of over 50% in size
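Assay buffer: 50 mM TEA pH 7.2, 100 mM KCl, 10 mM MgCl2, 0.05% BSA, 0.01% Tween-20. Pyruvate kinase from T. brucei plus substrate met compound, then ADP (130 uM final). Luminescence was read post 45 min RT.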
RE007 growth inh = qHTS Assay for Inhibitors of the HIV-1 protein Vpr. S. pombe RE007 Vpr strain, BacTiter-Glo ATP luminescence, 24 h. Potency, µM (series often up to 92.2 µM), most hits filed as inhibitors. 0.21% of 360,000 active. AID 651644, 2012; active = well fitted falling curve with a large enough effect; inconclusive = small, poorly fitted or top-dose-only effect; inactive = no such curve, though single readings can be large or run the other way; note: nearly all actives have a fitted effect of over 50% in size
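Fission yeast strain RE007, carrying one chromosomally integrated HIV-1 vpr copy, was seeded at OD 0.01 in PMG+AL medium with 23 nL pinned compound. After 24 h at 30 °C and 99% humidity, viability was read by BacTiter-Glo luminescence.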
Shiga inhibitor = A qHTS for Small Molecule Inhibitors of Shiga Toxin; Vero cells, Shiga toxin protein synthesis inhibition reporter; inhibition, % at 38.7 µM; 9.2% of 290,000 active; AID 2315, 2010; in the data active = inhibition mostly above about 28%, no sharp cut-off; inactive = mostly below about 43%
Giardia FBPA inh = qHTS Assay for Inhibitors of Fructose-1,6-bisphosphate Aldolase from Giardia Lamblia; 0.71% of 290,000 active; purified Giardia FBPA; Potency, µM (series often up to 59.6 µM), most hits filed as inhibitors; note: nearly all actives have a fitted effect of over 55% in size
Target sequence (A8B2U2 whole entry, looked up): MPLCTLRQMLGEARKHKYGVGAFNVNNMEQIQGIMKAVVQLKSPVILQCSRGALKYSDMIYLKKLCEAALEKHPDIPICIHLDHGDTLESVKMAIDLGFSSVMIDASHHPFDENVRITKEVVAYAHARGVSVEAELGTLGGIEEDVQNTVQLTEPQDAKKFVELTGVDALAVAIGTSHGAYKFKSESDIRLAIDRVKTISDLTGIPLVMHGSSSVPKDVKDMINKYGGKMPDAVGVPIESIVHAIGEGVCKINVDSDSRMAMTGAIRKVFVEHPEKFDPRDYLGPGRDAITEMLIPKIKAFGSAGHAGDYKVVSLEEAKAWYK
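40 nM FBPA preincubated 10 min at RT with compound (up to 57.5 uM final), then substrate plus GAPDH/TPI/NAD/arsenate coupling and diaphorase/resazurin added. Fluorescence read after 20 min at RT, 525/598 nm.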
LmPK inh = qHTS Assay for Inhibitors of Leishmania Mexicana Pyruvate Kinase (LmPK) | AID 1721, 2009 | Potency, µM (titrated, usually from 57.5 µM), hits mostly inhibitors | 0.37% of 290,000 active | Q27686 | purified LmPK, Kinase-Glo ATP luminescence, 1 h
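Screened at intermediate enzyme activity to detect both inhibitors and activators: LmPK at 0.1 nM, with a 0.5 nM enzyme column as activation reference. PEP 0.5 mM, ADP 0.1 mM; ATP detected by luminescence after 1 h.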
Numbers stand for hits; [ ] = remark or other dose. Many of the other results were omitted from the sample, so hits are more common in it than they were. Unless noted, calls come from the whole dose curve; as a rule, active = well fitted curve in the direction sought with a large enough effect; inconclusive = small, poorly fitted or top-dose-only effect, or another doubt; inactive = no such curve, though single readings can be large; an effect the other way counts as inactive or inconclusive.

`O=C(O)c1ccc2c(c1)C(=O)N([C@H](Cc1c[nH]c3ccccc13)C(=O)O)C2=O` gave Cycloheximide cs inactive, Shiga inhibitor inactive and Giardia FBPA inh inactive.
`COc1ccc(C2CCCCCN2Cc2nc3ccccc3c(=O)n2CC(N)=O)cc1` (stereo not drawn) gave Cycloheximide cs inactive, Tb PYK inh inactive, RE007 growth inh inactive, Shiga inhibitor inactive, Giardia FBPA inh inactive and LmPK inh inactive.
`O=C(O)c1ccc(N/N=C/c2ccc(-c3ccc(Cl)cc3Cl)o2)cc1` gave Cycloheximide cs 38.9, Tb PYK inh inactive, RE007 growth inh inactive, Shiga inhibitor 111.3, Giardia FBPA inh inactive and LmPK inh inactive.
CCOc1ccc(-n2c(SC(C)C(=O)OC)nc3c([nH]c4ccccc43)c2=O)cc1 (stereo not drawn) was read as Tb PYK inh inactive.
For CCOc1ccccc1CNC(=O)CCCN1C(=O)CCn2nc(-c3cccn3C)cc21 the results were Tb PYK inh inactive.
For O=C(c1ccc(CS(=O)(=O)Cc2ccccc2)cc1)N1CCCCC1 the results were Cycloheximide cs inactive, Tb PYK inh inactive, RE007 growth inh inactive, Shiga inhibitor inactive, Giardia FBPA inh inactive and LmPK inh inactive.
`Cc1cccc(Cn2c(CN3CCCC(C)C3)nc3c2c(=O)n(C)c(=O)n3C)c1` (stereo not drawn) gave Tb PYK inh inactive.
COc1ccccc1Cc1nc(-c2ccc(Br)o2)no1 was read as Cycloheximide cs 34, Tb PYK inh inactive, RE007 growth inh inactive, Shiga inhibitor inactive, Giardia FBPA inh inactive and LmPK inh inactive.
Screening CCn1nc(C(=O)OCC(=O)c2cc(C)n(Cc3cccs3)c2C)c2ccccc2c1=O returned Cycloheximide cs 72, Tb PYK inh inactive, RE007 growth inh inactive, Shiga inhibitor 66, Giardia FBPA inh inactive and LmPK inh inactive.
`COc1ccc(/C=N/n2cnn(Cc3ccccc3Cl)c2=S)cc1` gave Cycloheximide cs 36, Tb PYK inh inactive, RE007 growth inh inactive, Shiga inhibitor inactive, Giardia FBPA inh inconclusive and LmPK inh inactive.
COc1ccc(C(=O)c2ccc(N3CCOCC3)c([N+](=O)[O-])c2)cc1 was read as Cycloheximide cs inactive, Tb PYK inh inactive, RE007 growth inh inactive, Shiga inhibitor inactive, Giardia FBPA inh inactive and LmPK inh inactive.
`Cn1ncc2c(Nc3ccc(Cl)c(Cl)c3)ncnc21` gave Cycloheximide cs 36.2, Tb PYK inh inactive, RE007 growth inh inactive, Shiga inhibitor inactive, Giardia FBPA inh inactive and LmPK inh inactive.
COCc1cc(=O)n2[nH]cc(-c3ccccc3)c2n1 was read as Cycloheximide cs 19, Tb PYK inh inactive, RE007 growth inh inactive, Giardia FBPA inh inconclusive and LmPK inh inactive.
`COc1ccccc1-c1ccc2ncnc(NC3CCNCC3)c2c1` gave Giardia FBPA inh inactive.
`Cc1ccc(-c2nc(-c3cccnc3)no2)c(C)c1` gave Cycloheximide cs 36, Tb PYK inh inactive, RE007 growth inh inactive, Shiga inhibitor 108, Giardia FBPA inh inactive and LmPK inh inactive.
CCOC(CNC(=O)c1ccc2nc(N3CCC(C)CC3)sc2c1)OCC was read as Cycloheximide cs 25, Tb PYK inh inactive, RE007 growth inh inactive, Shiga inhibitor inactive, Giardia FBPA inh inactive and LmPK inh inactive.
For COc1cccc(NC(=O)Nc2cc(C)ccc2F)c1 the results were Cycloheximide cs 27.3, Tb PYK inh inactive, RE007 growth inh inactive, Shiga inhibitor 95.3, Giardia FBPA inh inactive and LmPK inh inactive.
For CC(=O)Nc1ccc(S(=O)(=O)NCCC(=O)Nc2ccc(C)c(F)c2)cc1 the results were Cycloheximide cs inactive, Tb PYK inh inactive, RE007 growth inh inactive, Shiga inhibitor inactive, Giardia FBPA inh inactive and LmPK inh inactive.
For CSc1ccc(N2C(=O)NC3(CCCCC3)C2=O)cc1 the results were Cycloheximide cs 18, Tb PYK inh inactive, RE007 growth inh inactive, Shiga inhibitor inactive, Giardia FBPA inh inactive and LmPK inh inactive.
COC(=O)NNC(=O)c1ccccc1C was read as Cycloheximide cs inactive, Tb PYK inh inactive, RE007 growth inh inactive, Shiga inhibitor inactive, Giardia FBPA inh inactive and LmPK inh inactive.
Cc1cc(C(=O)COC(=O)C2COc3ccccc3O2)c(C)n1CC1CCCO1 (stereo not drawn) was read as Cycloheximide cs inactive, Tb PYK inh inactive, RE007 growth inh inactive, Shiga inhibitor inactive, Giardia FBPA inh inactive and LmPK inh inactive.
